Laboratory results: PubChem BioAssay AID1159580 (chemical genetic matrix, 2015)
About 2,000 (36%) of roughly 5,500 compounds were called active. Roughly 18% stayed inconclusive and do not appear here. Cut-off read from the data, not from the text of the source: active = normalized growth mostly below about 0.91 (no sharp cut-off); inconclusive = no clear call, values can overlap the other calls; inactive = mostly above about 0.92. Some of the results follow.

Assay: chemical genetic growth profiling, strain panel (AID 1159580);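 note: tested at 20 µM; growth read once vehicle control cultures reached saturation at 30 °C; 1 = growth at the plate median or of vehicle wells; lower values mean less growth of the strain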
Conditions: growth OD

Measured: normalized growth

Nc1ccc(S(=O)(=O)Nc2ccccn2)cc1
inactive: S. cerevisiae deletion strains, locus YKL009W, strain mrt4, active compounds read low 0.993 | S. cerevisiae deletion strains, locus YKL068W, active compounds read low 0.991 | S. cerevisiae deletion strains, locus YKL085W, strain MDH1 (second series), active compounds read low 0.982 | S. cerevisiae deletion strains, locus YKL085W, strain MDH1, active compounds read low 0.982 | S. cerevisiae deletion strains, locus YKL160W, strain elf1, active compounds read low 1.02 | S. cerevisiae deletion strains, locus YKL190W, strain CNB1, active compounds read low 1.01 | S. cerevisiae deletion strains, locus YKR001C, strain vps1, active compounds read low 0.995 | S. cerevisiae deletion strains, locus YKR026C, strain gcn3, active compounds read low 1.02 | S. cerevisiae deletion strains, locus YKR091W, strain srl3, active compounds read low 1.01 | S. cerevisiae deletion strains, locus YLL001W, strain dnm1, active compounds read low 1.03 | S. cerevisiae deletion strains, locus YLL026W, active compounds read low 1.02 | S. cerevisiae deletion strains, locus YLL041C, strain sdh2, active compounds read low 1.01 | S. cerevisiae deletion strains, locus YLR027C, strain aat2, active compounds read low 1.01 | S. cerevisiae deletion strains, locus YLR039C, strain RIC1, active compounds read low 1.03 | S. cerevisiae deletion strains, locus YLR058C, strain SHM2, active compounds read low 1.01 | S. cerevisiae deletion strains, locus YLR102C, strain apc9, active compounds read low 0.993 | S. cerevisiae deletion strains, locus YLR113W, strain HOG1, active compounds read low 0.976 | S. cerevisiae deletion strains, locus YLR221C, strain rsa3, active compounds read low 0.993 | S. cerevisiae deletion strains, locus YLR258W, strain gsy2, active compounds read low 1 | S. cerevisiae deletion strains, locus YLR262C, strain YPT6 (second series), active compounds read low 1.03 | S. cerevisiae deletion strains, locus YLR262C, strain YPT6, active compounds read low 1.04 | S. cerevisiae deletion strains, locus YLR268W, strain sec22, active compounds read low 0.944 | S. cerevisiae deletion strains, locus YLR320W, strain mms22, active compounds read low 0.985 | S. cerevisiae deletion strains, locus YLR330W, strain CHS5, active compounds read low 1 | S. cerevisiae deletion strains, locus YLR342W, strain FKS1 (second series), active compounds read low 0.985 | S. cerevisiae deletion strains, locus YLR342W, strain FKS1, active compounds read low 1.01 | S. cerevisiae deletion strains, locus YLR357W, strain rsc2, active compounds read low 0.996 | S. cerevisiae deletion strains, locus YLR370C, strain arc18, active compounds read low 1.01 | S. cerevisiae deletion strains, locus YLR371W, strain rom2, active compounds read low 0.99 | S. cerevisiae deletion strains, locus YLR384C, strain iki3, active compounds read low 1.01 | S. cerevisiae deletion strains, locus YLR418C, strain cdc73, active compounds read low 0.985 | S. cerevisiae deletion strains, locus YML016C, strain PPZ1, active compounds read low 1.01 | S. cerevisiae deletion strains, locus YML032C, strain rad52, active compounds read low 0.97 | S. cerevisiae deletion strains, locus YML120C, strain ndi1, active compounds read low 1.01 | S. cerevisiae deletion strains, locus YML124C, strain tub3, active compounds read low 1 | S. cerevisiae deletion strains, locus YMR058W, strain fet3, active compounds read low 1.03 | S. cerevisiae deletion strains, locus YMR078C, strain ctf18, active compounds read low 0.989 | S. cerevisiae deletion strains, locus YMR125W, strain sto1, active compounds read low 1.01 | S. cerevisiae deletion strains, locus YMR129W, active compounds read low 1.01 | S. cerevisiae deletion strains, locus YMR205C, strain PFK2, active compounds read low 1.01 | S. cerevisiae deletion strains, locus YMR223W, strain ubp8, active compounds read low 1.01 | S. cerevisiae deletion strains, locus YMR231W, strain pep5, active compounds read low 1.01 | S. cerevisiae deletion strains, locus YMR263W, strain SAP30, active compounds read low 1.01 | S. cerevisiae deletion strains, locus YMR307W, strain GAS1, active compounds read low 1.02 | S. cerevisiae deletion strains, locus YNL067W, strain RPL9B, active compounds read low 1.01 | S. cerevisiae deletion strains, locus YNL071W, strain lat1, active compounds read low 0.998 | S. cerevisiae deletion strains, locus YNL128W, strain TEP1, active compounds read low 1.01 | S. cerevisiae deletion strains, locus YNL153C, strain GIM3, active compounds read low 1.01 | S. cerevisiae deletion strains, locus YNL183C, strain NPR1, active compounds read low 0.945 | S. cerevisiae deletion strains, locus YNL209W, strain ssb2, active compounds read low 1.01 | S. cerevisiae deletion strains, locus YNL233W, strain BNI4, active compounds read low 1 | S. cerevisiae deletion strains, locus YNL248C, strain rpa49, active compounds read low 0.985 | S. cerevisiae deletion strains, locus YNL250W, strain rad50, active compounds read low 0.988 | S. cerevisiae deletion strains, locus YNL271C, strain bni1, active compounds read low 0.998 | S. cerevisiae deletion strains, locus YNL298W, strain CLA4, active compounds read low 0.988 | S. cerevisiae deletion strains, locus YNL307C, strain MCK1, active compounds read low 0.997 | S. cerevisiae deletion strains, locus YNL322C, strain KRE1 (second series), active compounds read low 1.01 | S. cerevisiae deletion strains, locus YNL322C, strain KRE1, active compounds read low 1 | S. cerevisiae deletion strains, locus YNR049C, strain mso1, active compounds read low 1.02 | S. cerevisiae deletion strains, locus YNR052C, strain pop2, active compounds read low 0.991 | S. cerevisiae deletion strains, locus YOL006C, strain TOP1, active compounds read low 1.05 | S. cerevisiae deletion strains, locus YOL012C, strain htz1 0.921 | S. cerevisiae deletion strains, locus YOL147C, strain pex11, active compounds read low 1 | S. cerevisiae deletion strains, locus YOR001W, strain rrp6, active compounds read low 1.02 | S. cerevisiae deletion strains, locus YOR061W, strain CKA2, active compounds read low 1.01 | S. cerevisiae deletion strains, locus YOR069W, strain VPS5, active compounds read low 1.01 | S. cerevisiae deletion strains, locus YOR070C, strain gyp1, active compounds read low 1 | S. cerevisiae deletion strains, locus YOR080W, strain dia2, active compounds read low 1.02 | S. cerevisiae deletion strains, locus YOR083W, strain WHI5, active compounds read low 0.991 | S. cerevisiae deletion strains, locus YOR106W, strain vam3, active compounds read low 1.04 | S. cerevisiae deletion strains, locus YOR136W, strain idh2, active compounds read low 0.992 | S. cerevisiae deletion strains, locus YOR144C, strain elg1, active compounds read low 0.989 | S. cerevisiae deletion strains, locus YOR184W, strain ser1, active compounds read low 0.993 | S. cerevisiae deletion strains, locus YOR231W, strain MKK1, active compounds read low 0.986 | S. cerevisiae deletion strains, locus YOR265W, strain rbl2, active compounds read low 1.01 | S. cerevisiae deletion strains, locus YOR270C, strain vph1, active compounds read low 1.01 | S. cerevisiae deletion strains, locus YOR290C, strain snf2, active compounds read low 0.997 | S. cerevisiae deletion strains, locus YOR316C, strain cot1, active compounds read low 0.994 | S. cerevisiae deletion strains, locus YPL051W, strain arl3, active compounds read low 1.01 | S. cerevisiae deletion strains, locus YPL078C, strain atp4, active compounds read low 1.02 | S. cerevisiae deletion strains, locus YPL106C, strain sse1, active compounds read low 0.975 | S. cerevisiae deletion strains, locus YPL240C, strain hsp82, active compounds read low 1.02 | S. cerevisiae deletion strains, locus YPL256C, strain CLN2, active compounds read low 0.968 | S. cerevisiae deletion strains, locus YPR119W, strain clb2, active compounds read low 0.975 | S. cerevisiae deletion strains, locus YPR141C, strain kar3, active compounds read low 0.99 | S. cerevisiae deletion strains, locus YPR163C, strain tif3, active compounds read low 0.993 | S. cerevisiae deletion strains, locus YPR167C, strain met16, active compounds read low 0.986 | S. cerevisiae deletion strains, strain wtn01, active compounds read low 0.998 | S. cerevisiae strains, strain wild type, active compounds read low 1.01
